High-throughput results: PubChem, National Center for Advancing Translational Sciences (NCATS)
ALDH1A1 inh – ALDH1A1 (human) enzyme inhibition; Purified ALDH1A1, NADH fluorescence, propionaldehyde substrate; Potency, µM (titrated, usually from 75.3 µM), without a hit: at the top dose activity, negative = inhibition, actives largely listed as inhibitors; actives 7.3% (n = 220,000); active means well fitted inhibition curve with a large enough effect, not every such curve was filed as active; inconclusive means small, poorly fitted or top-dose-only effect, or another doubt; inactive means no such curve, though single readings can be large or run the other way;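 further: plate controls were no enzyme wells and a reference inhibitor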
Luc counter – blocks Kinase-Glo luciferase, a counter-screen artifact; AID 1379; actives 0.28% (n = 200,000); Kinase-Glo luciferase, ATP luminescence, 8 min; Potency, µM (top dose mostly 38.3 µM), inactives show at the highest dose activity change, negative = inhibition, most hits filed as inhibitors; Q27757; further: on the % scale 0 is the no-effect control and ±100 the full control effect; nearly all actives have a fitted effect of over 60% in size
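Recombinant Kinase-Glo luciferase, 10 uM ATP (linear range), luciferin; imidazole pH 7.2 / KCl / MgCl2 / Tween / BSA buffer; 8 min RT; luminescence.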
Lamin A splicing – modulators of lamin A splicing; AID 1487; HeLa LMNA splicing GFP/RFP minigene ratio, 48 h; Potency, µM (doses to about 46.1 µM), inactives show at the highest dose ratio change, negative = inhibition, actives largely listed as inhibitors; actives 0.01% (n = 200,000); active means well fitted inhibition curve with a large enough effect in the signal ratio, with a control signal flat, not every such curve was filed as active; inconclusive means small, poorly fitted or top-dose-only effect, or effect the other way, or a change in a side signal; the % refers to the signal ratio; further: on the % scale 0 is the no-effect control and ±100 the full control effect
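S3 HeLa stable clones carrying a lamin A-EGFP splicing minigene plus DsRed2 were seeded at 600 cells/well in Opti-MEM with 2% FBS, pin-dosed and incubated 48 h at 37°C. Acumen cytometry (488 nm) gave the GFP/RFP total-intensity ratio.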
HTT cytoprotect – cytoprotection in Huntington HTT-Q103 PC12 cell model | PC12 HTT-Q103 induced, cytoprotection, ATP luminescence, 40 h | Potency, µM (series often up to 56.4 µM), without a hit: cytoprotection (ATP increase), usual class: activators | AID 1471 | actives 0.14% (n = 230,000); further: % of control where 0% means no effect; nearly all actives have a fitted effect of over 45% in size
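Stable PC12 Q103-GFP cells in serum-supplemented, phenol red-free DMEM; induction by tebufenozide at 100 nM final; compound dose series; cell viability quantified luminescently from ATP.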
HPGD block – inhibitors of human 15-hydroxyprostaglandin dehydrogenase (HPGD). P15428. purified HPGD, NADH fluorescence kinetic, PGE2 substrate. Potency, µM, for inactives: top-dose activity change, negative = inhibition, usual class: inhibitors. actives 4.3% (n = 150,000). AID 894; active means well fitted inhibition curve with a large enough effect, not every such curve was filed as active; inconclusive means small, poorly fitted or top-dose-only effect, or another doubt; inactive means no such curve, though single readings can be large or run the other way; further: on the % scale 0 is the no-effect control and ±100 the full control effect
Target sequence (P15428 whole entry, looked up): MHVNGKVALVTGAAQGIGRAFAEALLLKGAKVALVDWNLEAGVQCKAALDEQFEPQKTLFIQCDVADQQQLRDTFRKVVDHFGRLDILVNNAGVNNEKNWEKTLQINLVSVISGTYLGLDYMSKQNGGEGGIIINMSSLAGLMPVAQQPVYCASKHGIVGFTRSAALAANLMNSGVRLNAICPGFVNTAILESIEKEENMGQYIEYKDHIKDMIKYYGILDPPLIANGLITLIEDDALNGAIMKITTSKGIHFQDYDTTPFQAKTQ
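20 nM HPGD preincubated 15 min at room temperature with compound in 50 mM Tris-HCl pH 8, 0.01% Tween 20. Started with 1 mM NAD+ and 30 uM prostaglandin E2; NADH fluorescence (360/450 nm) read 5 times over 30-s intervals, last minus first.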
HTT aggregate – mutant huntingtin aggregation inhibition; PC12 HttQ103-GFP aggregates, Acumen cytometry, 40 h; actives 1.1% (n = 220,000); AID 1688; Potency, µM (titrated, usually from 46.1 µM), without a hit: at the highest dose activity change, negative = inhibition, hits mostly inhibitors; further: on the % scale 0 is the no-effect control and ±100 the full control effect; nearly all actives have a fitted effect of over 60% in size
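Compounds (qHTS titration) were added to PC12 cells expressing an ecdysone-driven HTT exon 1 Q103–GFP fusion after induction with 100 nM tebufenozide. Aggregate formation was measured as GFP objects in cell lysates.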
* hit, by the source's call; ? = inconclusive; · = no result given; [ ] = another dose, or the depositor's remark. Compounds with a hit are over-represented: about 9% of the library has one in this group of screens. Unless noted, the call rests on the fitted dose curve; in most records, active means well fitted curve in the direction sought with a large enough effect; inconclusive means small, poorly fitted or top-dose-only effect, or another doubt; inactive means no such curve, though single readings can be large; an effect the other way counts as inactive or inconclusive. Potency means the concentration at half of the fitted maximal effect.

SMILES	ALDH1A1 inh	Luc counter	Lamin A splicing	HTT cytoprotect	HPGD block	HTT aggregate
Cc1ccc2c(c1)Oc1ccc(NC(=O)CCl)cc1C(=O)N2	11µM*	0%	·	-12%[10 µM]	·	25µM*
COC(=O)c1ccc(CNC(=O)c2cc3ccccc3oc2=O)cc1	-6%	-2%	2%[46 µM]	6%	·	9%
CCOC(=O)N1CCN(C(=O)c2ccc(CS(=O)(=O)c3ccccc3OC)o2)CC1	-6%	2%	13%	-16%[0.074 µM]	-13%	12%
NC(=O)c1cccc2cc3ccccc3cc12	?	-2%	-2%[46 µM]	-15%	·	4%
CCOc1nc2ccccc2cc1C=O	?	1%	-23%[46 µM]	-16%[10 µM]	·	-2%[9.22 µM]
CC(=O)c1ccc(NC(=O)c2ccn(C(=O)OCC(C)C)n2)cc1	-3%	-2%	3%	·	-17%	-8%
Oc1ccc(Cl)cc1C1=NCCNC(C(F)(F)C(F)F)=C1	7%	-4%	-10%	6%	-1%	?
Cn1c(=O)n(CCc2ccccc2)c(=O)c2c1nc1n2CCCN1Cc1ccccc1	?	2%	?	-31%	-9%	-52%
CCCCn1c(CN(C)Cc2ccccc2)nc2c1c(=O)n(C)c(=O)n2C	-4%	2%	?	24%[10 µM]	-8%	20µM*
Cc1ccc(S(=O)(=O)N/N=C/c2ccc(O)cc2O)cc1[N+](=O)[O-]	·	·	·	-9%[10 µM]	·	-5%[9.22 µM]
CN(C)CCN1C(=O)C(O)=C(C(=O)c2cc3ccccc3o2)C1c1ccccn1 (configuration not stated)	-3%	-1%	5%	4%	-11%	0%
Cc1cc(C)nc(-n2nc(C)cc2NC(=O)CN2CCCC(C)C2)n1 (configuration not stated)	?	0%	16%	-12%	-6%	27%
Cc1cccc(S(=O)(=O)Nc2cccc(-c3cn4ccsc4n3)c2)c1	10µM*	-6%	?	-12%	-23%	3%
COc1ccc(OCC(=O)NNc2c3ccccc3nc3ccccc23)cc1	22%	4%	?	22%[10 µM]	-14%	11µM*
Cc1ccsc1CN1CCC(C(=O)NCc2ccccc2Cl)CC1	?	0%	-2%	·	-4%	-14%
COc1ccc(C(=O)NC=C2C(=O)OC(C)(C)OC2=O)cc1	13µM*	-1%	·	-35%	·	-16%
CC(C)(C)n1nnnc1C(c1ccc(C(F)(F)F)cc1)N(Cc1ccc(F)cc1)Cc1ccco1 (configuration not stated)	3%	1%	?	-17%[10 µM]	-10%	16µM*
CNC(=O)c1cccn1-c1ccsc1C(=O)OC	0%	·	?	-22%	·	22%
CCOC(=O)c1c(NC(=S)Nc2ccccc2)sc2c1CC(C)(C)SC2	2.5µM*	-1%	-18%	5%[10 µM]	?	0%
CCOCC(=O)Nc1ccc(C)c(Cl)c1	25µM*	-4%	7%	3%	16µM*	7%
Cc1[nH]c2ccccc2c1/C=C/c1nc2ccccc2c(=O)[nH]1	·	·	·	29%[10 µM]	·	3%[9.22 µM]
Cc1cc(NC(=O)c2ccc3c(c2)OCO3)ccc1NC(=O)c1ccco1	-4%	11µM*	-7%	?	-13%	-1%
Cc1c(CC=C(Cl)Cl)c(=O)[nH]c2c(C)cccc12	-8%	4%	-12%	2%[10 µM]	-15%	-14%
CC(C)NC(=O)c1ccc2c3n(nc2c1)-c1ccccc1CO3	·	·	·	-91%[10 µM]	·	-7%[9.22 µM]
Cc1cc[n+](-c2[nH]c(=O)sc2/C=N/N=C(\[O-])CCn2c3ccccc3c3ccccc32)cc1	-9%	·	·	4%[10 µM]	·	6%[9.22 µM]
Cc1ccc(/C=C(\C#N)C(=O)NC(C)C)o1	?	6%	-1%[46 µM]	-19%	·	11%
